Assay results as given in PubChem BioAssay (NCATS).
“And” between values parts separate entries of the source, which are not always exact repeats. Equal entries are not always repeated. Results filed as inconclusive are left out. A number with no mark means an inactive call. The source made the active and inactive calls. The call rests on the fitted dose curve; in most records, active means well fitted cell-killing curve with a large enough effect; inconclusive means small, poorly fitted or top-dose-only effect; inactive means flat fitted curve, though single readings scatter.

Key:
[1] = Cellular viability qHTS for adrenocortical cancer (ACC) cell line SW-13 (AID 1963989); conditions: SW-13 ACC cells viability, CellTiter-Glo, 48 h; activity (max response): active compounds read low; further: nearly all actives have a fitted effect of over 65% in size;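 on activity (max response): cells grown in serum-free medium with ITS supplement; on the % scale 0 is the no-effect control and ±100 the full control effect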
In short: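 Luminescent ATP read-out (CellTiter-Glo, 20 min at room temperature) measured metabolically competent SW-13 cells after 48 h compound treatment. Final concentrations spanned up to 46 uM; bortezomib served as positive control.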

[2] = Cellular viability qHTS for adrenocortical cancer (ACC) cell line NCI-H295R (AID 1963990); conditions: CellTiter-Glo ATP luminescence, 48 h; series mostly up to 46.1 µM; further: nearly all actives have a fitted effect of over 60% in size;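 on activity change, negative = viability loss: 0% = DMSO only wells and -100% = full killing with cytotoxic reference compound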
In short: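 IC50 and maximal efficacy derive from four-parameter logistic modelling of titration curves, with reads scaled between DMSO-only wells (0%) and doxorubicin hydrochloride (100% inhibition). Compounds spanned up to 46 uM over 48 h.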
Potency means the concentration at half of the fitted maximal effect.

Structure (SMILES)	activity (max response) [1]	Potency [2]	Potency [1]	activity change, negative = viability loss [2]
Cc1ccc(NC(=O)[C@H]2CCCN(C(=O)c3c(C)cccc3F)[C@H]2c2ccc(NC3CCCC3)cc2)cc1C(F)(F)F	-13.2%	inactive	–	–
O=C(O)CCNc1cc(N2CCc3ccccc3CC2)nc(-c2cccnc2)n1	-9.23%	inactive	–	–
CC(=O)Oc1ccc(C(c2ccc(OC(C)=O)cc2)c2ccccn2)cc1	-17.9%	inactive	–	–
CCOC(=O)c1ccc(O)c(O)c1	-9.67%	inactive	–	–
COc1cc(=C2C=c3ccccc3=N2)[nH]/c1=C/c1[nH]c(C)cc1C	–	7.94 µM (active)	28.2 µM (active)	–
Nc1ccncc1N	-0.994%	inactive	–	–
CCOc1ccccc1O[C@H](c1ccccc1)[C@H]1CNCCO1	-2.45%	inactive	–	–
O=C1[C@@H]2[C@H]3CC[C@H](C3)[C@@H]2C(=O)N1CCCCN1CCN(c2ncccn2)CC1	6.58%	inactive	–	–
Cc1ccc(-c2ccc(C)cn2)nc1	-26.3%	inactive	–	–
CCC(=O)O[C@]1(C(=O)COC)[C@@H](C)C[C@H]2[C@@H]3CCC4=CC(=O)C=C[C@]4(C)C3(F)[C@@H](O)C[C@@]21C (stereo partly specified)	1.6%	inactive	–	–
O=C(NN1CCCC1)NS(=O)(=O)c1ccc(Cl)cc1	2.56%	inactive	–	–
CC(C)C[C@H](CC(=O)O)C(=O)N[C@@H](Cc1c[nH]c2ccccc12)C(=O)N[C@@H](C)c1ccccc1	0.614%	inactive	–	–
Cc1c(I)c(=O)n(-c2ccccc2)n1C	0.251%	inactive	–	–
CCOCOC[C@H](C[C@H](C)C(=O)NO)NC(=O)c1ccc(Oc2ccccc2)cc1	-8.03%	inactive	–	–
O=C(CCCCC(=O)Nc1c(I)cc(I)c(C(=O)O)c1I)Nc1c(I)cc(I)c(C(=O)O)c1I	10.3%	inactive	–	–
Clc1cccc(-c2ccc(-c3nnc(CCCc4ccc5cccnc5n4)o3)cc2)c1	-11.9%	inactive	–	–
O=C1Cc2cc(C(=O)NC3C[C@H]4CC[C@@H](C3)N4S(=O)(=O)CC3CCN(CCCC(F)(F)F)CC3)c(Cl)cc2N1 (stereo partly specified)	-5.12%	inactive	–	–
CC(=O)[C@@]1(O)CC[C@H]2[C@@H]3CCC4=CC(=O)CC[C@]4(C)[C@H]3CC[C@@]21C	-6.65%	inactive	–	–
CCN(CC)CCOc1ccc(C(O)(Cc2ccc(Cl)cc2)c2ccc(C)cc2)cc1 (stereo unspecified)	–	16.4 µM (active)	20.6 µM (active)	–
CCOC(=O)OC(C)OC(=O)[C@@H]1N2C(=O)[C@@H](NC(=O)[C@H](N)c3ccccc3)[C@H]2SC1(C)C (stereo partly specified)	4.54%	inactive	–	–
OC(C#CCN1CCCC1)(c1ccccc1)c1ccccc1	-0.545%	inactive	–	–
CCS(=O)(=O)c1ccc2oc(-c3ccc4ccccc4c3)nc2c1	1.49%	inactive	–	–
O=C(CN1CCN(Cc2ccc3c(c2)OCO3)CC1)N1c2ccccc2Sc2ccccc21	-10.1%	inactive	–	–
Cc1onc(-c2ccc(F)cc2)c1COc1ccc(C(=O)N2CCS(=O)(=O)CC2)cn1	-15%	inactive	–	–
CC(C)(Cc1c[nH]c2ccccc12)NCC(O)COc1ccccc1C#N (stereo unspecified)	-3.72%	inactive	–	–

Structure (SMILES)	activity (max response) [1]	Potency [2]	Potency [1]	activity change, negative = viability loss [2]
CCCCc1nc(Cl)c(CO)n1Cc1ccc(-c2ccccc2-c2nn[nH]n2)cc1	12.4%	inactive	–	–
c1ccc(-c2nc[nH]c2-c2ccccc2)cc1	-22.8%	inactive	–	–
CCN(CC)CCOCCOC(=O)C1(c2ccccc2)CCCC1	-3.2%	inactive	–	–
CO[C@]12C[C@@H](COC(=O)c3cncc(Br)c3)CN(C)[C@@H]1Cc1cn(C)c3cccc2c13	3.85%	inactive	–	–
CCCCCCn1c(=O)c2c(ncn2C)n(C)c1=O	14%	inactive	–	–
CC(O)Cn1cnc2c1c(=O)n(C)c(=O)n2C (stereo unspecified)	-7.87%	inactive	–	–
Cc1ccccc1C(=O)N1CC/C(=N\OS(=O)(=O)O)c2ccc(Cl)cc21	5.63%	inactive	–	–
N[C@H](Cc1c[nH]c2ccccc12)C(=O)O	5.49%	inactive	–	–
CC1Oc2cc(cnc2N)-c2c(nn(C)c2C#N)CN(C)C(=O)c2ccc(F)cc21 (stereo unspecified)	-20%	20 µM (active)	–	–
CN(C)c1ccc(C(=C2C=CC(=[N+](C)C)C=C2)c2ccccc2)cc1	–	0.92 µM (active)	0.82 µM (active)	–
CN1CCN(C2=Nc3ccccc3Sc3ccc(Cl)cc32)CC1	-24.6%	inactive	–	–
C[C@@H]1O[C@@H](O[C@@H]2\C=C/C=C\C=C/C=C\C[C@H](C)OC(=O)/C=C\[C@H]3O[C@@H]3C[C@H](O)C[C@]3(O)C[C@@H](O)[C@@H](C(=O)O)[C@H](C2)O3)[C@H](O)[C@H](N)[C@@H]1O	8.59%	inactive	–	–
CC(C)NC(=O)N1CC[C@H](N=C2Nc3cc(F)ccc3N(CC(F)F)c3ccc(Cl)cc32)C1	-16%	inactive	–	–
Cc1nc2ccccn2c(=O)c1CCN1CCC(C(=O)c2ccc(F)cc2)CC1	-20%	inactive	–	–
Cc1c(N)c(=O)n(-c2ccccc2)n1C	-4.39%	inactive	–	–
COCCOC(=O)C1=C(C)NC(C)=C(C(=O)OC(C)C)C1c1cccc([N+](=O)[O-])c1 (stereo unspecified)	7.46%	inactive	–	–
CC(=O)Nc1ccc(S(=O)(=O)Nc2ccc([N+](=O)[O-])cc2)cc1	3.97%	inactive	–	–
COC1=C2C[C@H](C)C[C@H](OC)[C@H](O)[C@@H](C)/C=C(/C)[C@H](OC(N)=O)[C@@H](OC)/C=C\C=C(\C)C(=O)NC(=CC1=O)C2=O	-3.63%	inactive	–	–
O=C(O)Cc1ccc(CCNS(=O)(=O)c2ccc(Cl)cc2)cc1	-0.672%	inactive	–	–
CCC(CC)C(c1ccc(Nc2nc3ccccc3s2)cc1)n1cncn1 (stereo unspecified)	–	17.8 µM (active)	22.4 µM (active)	–
C[C@]12CC[C@@H]3c4ccc(O)cc4CC[C@H]3[C@@H]1CCC2=O	-14.1%	inactive	–	–
Cn1c(=O)c(Oc2ccc(F)cc2F)cc2cnc(NC3CCOCC3)nc21	-3.03%	inactive	–	–
C[N+]1(C)CCC(OC(=O)C(O)(c2ccccc2)C2CCCC2)C1 (stereo unspecified)	7.55%	inactive	–	–
Cc1ccsc1/C=C/C1=NCCCN1C	-3.84%	inactive	–	–
OC1CCC(Oc2cccc3cnc(Nc4ccc5nc[nH]c5c4)nc23)CC1 (stereo unspecified)	–	2.51 µM (active)	7.94 µM (active)	–

Structure (SMILES)	activity (max response) [1]	Potency [2]	Potency [1]	activity change, negative = viability loss [2]
COc1ccc(-c2cnc3c(-c4cccc5ncccc45)cnn3c2)cc1	5.61%	inactive	–	–
CN1CCC(=C2c3ccccc3CCc3cccnc32)CC1	5.98%	inactive	–	–
C[C@H]1CNCCCN1S(=O)(=O)c1cccc2cncc(F)c12	-17.2%	inactive	–	–
CCCCOCCOCCOCc1cc2c(cc1CCC)OCO2	0.496% and -9.13%	inactive	–	–
Fc1ccc(-c2nc(-c3ccccc3F)[nH]c2-c2ccncc2)cc1	-20.2%	inactive	–	–
Cc1cccc(Nc2ccccc2C(=O)O)c1C	8.3%	inactive	–	–
CN(C)CCNC(=O)COc1c2cccc1Cc1cccc(c1OCC(=O)NCCN(C)C)Cc1cccc(c1OCC(=O)NCCN(C)C)Cc1cccc(c1OCC(=O)NCCN(C)C)C2	14.5%	–	–	4.99% [at 9.17 µM]
O=C1CC2(CCCC2)CC(=O)N1CCCCN1CCN(c2ncccn2)CC1	-4.13%	inactive	–	–
Cc1cc(O)cc(C)c1Cl	6.52%	inactive	–	–
COc1ccc(CCN(C)CCCC(C#N)(c2ccc(OC)c(OC)c2)C(C)C)cc1OC (stereo unspecified)	-2.85% and -16.8%	inactive	–	–
CCc1oc2ccccc2c1C(=O)c1cc(Br)c(O)c(Br)c1	–	7.31 µM (active)	7.31 µM (active)	–
OC(CCN1CCCCC1)(c1ccccc1)c1ccccc1	3.2%	inactive	–	–
CCOC(=O)NNc1nncc2ccccc12	4.25%	inactive	–	–
NS(=O)(=O)c1cc(C(=O)NN2C[C@H]3[C@H]4CCC(C4)[C@H]3C2)ccc1Cl	-7.57%	inactive	–	–
CC(C)[N+](C)(CCOC(=O)C1c2ccccc2Oc2ccccc21)C(C)C	-9.17%	inactive	–	–
N[C@@H](Cc1cc(I)c(O)c(I)c1)C(=O)O	8.5%	inactive	–	–
CCc1ccc(/C=C2/SC(=S)NC2=O)cc1	–	17.8 µM (active)	25.1 µM (active)	–
CC(C)C(N)C(=O)OCC(CO)OCn1cnc2c(=O)[nH]c(N)nc21 (stereo unspecified)	-23%	inactive	–	–
CCCCNc1ccc(C(=O)OCCN(CC)CC)cc1	-7.77%	inactive	–	–
OCCOCCN1CCN(C2=Nc3ccccc3Sc3ccccc32)CC1	-9.48%	inactive	–	–
CC(=O)SCC(CC(=O)c1ccc(C)cc1)C(=O)O (stereo unspecified)	11.5%	inactive	–	–
CC1=C2[N-][C@H]([C@H](CC(N)=O)[C@@]2(C)CCC(=O)NC[C@@H](C)OP(=O)([O-])O[C@H]2[C@@H](O)[C@@H](n3cnc4cc(C)c(C)cc43)O[C@@H]2CO)[C@]2(C)N=C(C(C)=C3N=C(C=C4N=C1[C@@H](CCC(N)=O)C4(C)C)[C@@H](CCC(N)=O)[C@]3(C)CC(N)=O)[C@@H](CCC(N)=O)[C@]2(C)CC(N)=O.O.[Co+2]	-17.2%	inactive	–	–
CCOc1cc(/C=C2/C(=O)N(c3ccccc3)N=C2C)cc(Cl)c1OCC(=O)OC	-5.72%	inactive	–	–
